Bioassay records (PubChem)
tim10-1 inh: inhibits growth of tim10-1 mutant yeast | actives 2.2% (n = 330,000) | inhibition, % at 20 µM | S. cerevisiae tim10-1 ts strain growth, BacTiter-Glo, 24 h | AID 463190;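 active means inhibition of at least 40%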;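 further: mutant grown at 25 °C; 0% = DMSO wells with yeast and 100% = wells holding no yeast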
PfHsp90 set2: reduces growth (ATP signal) of yeast expressing P. falciparum Hsp90; inhibition, % at 9.4 µM; S. cerevisiae expressing PfHsp90, BacTiter-Glo ATP, 48 h; yeast lacking PDR1 and PDR3 efflux regulators; actives 0.32% (n = 310,000);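 active means every replicate shows inhibition above about 80%, whatever the replicate mean, limit read from the data; inconclusive means mean inhibition reaches the set limit but some replicate falls short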;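 further: 0% = DMSO neutral controls and 100% = 20 µM radicicol positive controls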
tim23-1 inh: growth inhibitors of tim23-1 mutant yeast; S. cerevisiae tim23-1 growth, BacTiter-Glo luminescence, 24 h; inhibition, % at 20 µM; actives 1.3% (n = 330,000);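 active means growth inhibition of the mutant yeast at or above 50%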;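 further: temperature-sensitive mutant grown at 25 °C; plate controls were DMSO-treated mutant yeast for no effect and medium wells lacking yeast for full effect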
TIM10 inh: inhibits growth of TIM10 yeast strain | actives 1.4% (n = 330,000) | inhibition, % at 10 µM | AID 463195 | S. cerevisiae TIM10 strain growth, BacTiter-Glo luminescence, 24 h;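 active means inhibition of 40% or more at the single tested concentration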;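 further: wild-type TIM10 isogenic control strain grown at permissive 25 °C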
Beta2AR agonist: activates human beta-2 adrenergic receptor causing internalization. AID 504454. response, % (concentration not given with the values). actives 0.43% (n = 340,000). Am2.2-beta2AR cells, FAP receptor internalization, flow cytometry. P07550;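 active means response above a set limit, near 3 SD of response in nonfluorescent compounds, cut at about 42% in these data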
Target sequence (P07550 whole entry, looked up): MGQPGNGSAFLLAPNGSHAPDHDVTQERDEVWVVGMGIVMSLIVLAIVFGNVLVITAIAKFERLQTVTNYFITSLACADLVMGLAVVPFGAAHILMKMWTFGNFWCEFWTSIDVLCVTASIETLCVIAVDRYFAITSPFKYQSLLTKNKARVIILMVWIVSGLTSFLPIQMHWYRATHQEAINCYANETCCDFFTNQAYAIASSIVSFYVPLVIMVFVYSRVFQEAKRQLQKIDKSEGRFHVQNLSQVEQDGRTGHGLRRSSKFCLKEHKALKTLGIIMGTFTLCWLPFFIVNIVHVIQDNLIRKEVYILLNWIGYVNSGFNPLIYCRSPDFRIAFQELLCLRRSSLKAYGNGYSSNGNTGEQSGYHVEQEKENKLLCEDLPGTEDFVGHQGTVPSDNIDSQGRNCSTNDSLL
tim10-1 conf: confirmation of tim10-1 mutant yeast growth inhibitors; S. cerevisiae tim10-1 ts strain growth, BacTiter-Glo, 24 h; inhibition, % at 20 µM; shares compounds with tim10-1 inh; actives 56% (n = 7,400);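 active means inhibition of yeast growth at or above a set limit in either of two repeat tests at 20 µM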;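 further: tim10-1 mutant grown at permissive 25 °C to find synthetic lethal compounds; 0% = DMSO yeast wells and 100% = medium wells without yeast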
TIM10 conf: TIM10 yeast growth inhibition, confirmed. shares compounds with TIM10 inh. S. cerevisiae tim10 strain growth, BacTiter-Glo luminescence, 24 h. inhibition, % at 10 µM. actives 63% (n = 4,600). AID 463215;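 active means inhibition of yeast growth at or above a set limit in either of two replicates at 10 µM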;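 further: this counterscreen used the strain with wild-type TIM10; 0% = yeast with DMSO and 100% = medium wells lacking yeast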
tim23-1 confirm: tim23-1 yeast growth inhibition, confirmed; S. cerevisiae tim23-1 growth, BacTiter-Glo luminescence, 24 h; AID 463218; inhibition, % at 20 µM; shares compounds with tim23-1 inh; actives 83% (n = 4,400);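 active means inhibition above about 39% in either of two replicate wells at 20 µM, limit read from the data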;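 further: temperature-sensitive tim23-1 mutant grown at 25 °C; 0% = DMSO wells with yeast and 100% = medium wells without yeast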
An asterisk follows results filed as active; ? = inconclusive; . = no result given. A selection: hits, their analogues and other compounds. The true share with any hit is near 3.8%.

SMILES | tim10-1 inh | PfHsp90 set2 | tim23-1 inh | TIM10 inh | Beta2AR agonist | tim10-1 conf | TIM10 conf | tim23-1 confirm
O=C1CCc2cc(S(=O)(=O)NCCc3ccccc3)cc3c2N1CC3 | 15.1 | -2.0 | 15.7 | 8.5 | -2.6 | . | . | .
CCC1CCCCN1C(=O)CSc1nnc(-c2ccc(Cl)cc2)o1 (stereo unspecified) | 27.4 | . | 15.6 | 5.0 | -8.4 | . | . | .
COc1ccc(/C(N)=N/OC(=O)CCCc2ccccc2)cc1OC | 28.6 | 5.7 | 6.1 | 6.3 | 1.3 | . | . | .
COc1ccc(C(=O)Nc2ccccc2C(=O)N/N=C/c2ccco2)cc1 | 66.5* | 42.2 | 71.9* | 47.4* | -10.5 | 67.5* | 43.0* | 71.8*
COc1ccccc1-c1cc(C(=O)NC2CCCC2)no1 | -3.6 | -7.3 | 34.7 | 18.9 | -3.0 | . | . | .
CCCNc1nc(N)nc(-c2cc(Cl)ccc2OC)n1 | 11.7 | -1.4 | 23.3 | -0.6 | 0.2 | . | . | .
Cc1cccc2nc(-c3cccnc3)c(Nc3ccccc3)n12 | 3.5 | -8.3 | 10.0 | -2.7 | -7.3 | . | . | .
O=C1c2ccc(Cl)cc2S(=O)(=O)c2cccc(C(=O)N3CCC(Cc4ccccc4)CC3)c21 | 0.8 | -9.9 | 23.8 | 9.0 | 23.1 | . | . | .
Nc1ccc2cc3[nH]c4cc(N)ccc4c3nc2c1 | . | -2.1 | . | . | . | . | . | .
CCOC(=O)c1c(C)sc2c1N(C(=O)CCl)c1cc(Cl)ccc1S2 | 42.8* | . | 61.4* | 20.6 | 18.2 | 42.6* | . | 50.5*
Oc1c(Br)cc(Br)cc1C=NCc1ccccc1 | 55.3* | 95.8* | 84.9* | 58.6* | 18.1 | 39.5* | 32.6* | 90.1*
CC(=O)NC(C)c1cc(Cl)c2cccnc2c1O (stereo unspecified) | 40.8* | -2.9 | 53.4* | 21.2 | 3.2 | 20.7 | . | 38.2
COc1ccc(/C=C2\Oc3cc(OCC(=O)N4CCC[C@H]4CO)ccc3C2=O)c(OC)c1 | 26.0 | 5.6 | 26.8 | 8.7 | -1.5 | . | . | .
CC(OC(=O)c1ccc(Cl)c(S(N)(=O)=O)c1)C(=O)NCc1ccc2c(c1)OCO2 (stereo unspecified) | -8.5 | 9.2 | 3.4 | -6.9 | 4.1 | . | . | .
O=[N+]([O-])c1ccc(Sc2ncccn2)c([N+](=O)[O-])c1 | 42.0* | -37.9 | 53.3* | 36.5 | -0.6 | 50.2* | . | 40.5*
C#C[C@]1(O)CC[C@H]2[C@@H]3CCc4cc(O)ccc4[C@H]3CC[C@@]21C | 49.8* | -29.4 | 51.6* | 26.8 | 2.4 | 34.2* | . | 49.1*
OC1CCN(c2cc(-c3ccccc3)nc3cc(-c4ccc(F)cc4)nn23)CC1 | 31.2 | 12.6 | 16.1 | 31.7 | -4.7 | . | . | .
CCOC(=O)C1CCN(C(=O)c2c(C)oc3c2C(=O)c2ccccc2C3=O)CC1 | 48.2* | 10.3 | 50.8* | 32.9 | 3.4 | 34.4* | . | 59.0*
CCOc1ccc(C(C)(C)C)cc1S(=O)(=O)n1nc(C)cc1C | 45.7* | 31.7 | 53.6* | 46.4* | -3.4 | 40.8* | 0.0 | 50.5*
Cc1cc(NS(=O)(=O)c2ccc(NC(=O)NC3CCCCC3)cc2)no1 | 11.1 | . | -2.8 | -11.2 | -5.6 | . | . | .
O=C(c1ccccc1)C1C(c2ccccc2)C1[N+](=O)[O-] (stereo unspecified) | 4.2 | -46.6 | 8.9 | -2.5 | 3.4 | . | . | .
CC(C)(C)c1ccc(/C=C(\C#N)C(=O)NC2CC2)cc1 | 51.3* | . | 84.6* | 58.3* | 1.2 | 77.9* | 64.9* | 50.6*
CCCC(=O)N1CCN(c2nnc(-c3ccccc3)c3ccccc23)CC1 | -29.7 | 10.7 | -13.6 | -33.5 | -13.8 | . | . | .
CCc1ccccc1NS(=O)(=O)c1ccc(SC)cc1 | 24.7 | -25.3 | 5.7 | -2.9 | 2.8 | . | . | .
COc1ccc(/C(O)=C2/C(=O)C(=O)N(CCN3CCNCC3)C2c2cccc([N+](=O)[O-])c2)cc1 (stereo unspecified) | 12.6 | 5.4 | 18.3 | -0.4 | -5.4 | . | . | .
SMILES | tim10-1 inh | PfHsp90 set2 | tim23-1 inh | TIM10 inh | Beta2AR agonist | tim10-1 conf | TIM10 conf | tim23-1 confirm
CN(C)S(=O)(=O)n1cnc2ccccc21 | 6.8 | -14.6 | 3.3 | -1.0 | -5.9 | . | . | .
Cc1ccc(/C=C2/C(=O)ON=C2c2ccccc2)o1 | 51.6* | -10.1 | 74.4* | 19.4 | 38.7 | 40.0* | . | 75.6*
CN(c1ccccc1)C(c1ccc(F)cc1)c1nnnn1CC1CCCO1 (stereo unspecified) | 36.5 | 13.7 | 38.1 | 9.1 | -3.1 | . | . | .
Cc1ccc(/C=C/C(=O)NC2CCCCCCC2)o1 | 54.6* | -7.7 | 51.5* | 46.3* | 6.5 | 56.8* | 38.3* | 57.7*
CCc1c(C)sc(NC(=O)Cc2ccccc2C)c1C(=O)N1CCOCC1 | 12.3 | -11.9 | 13.8 | 2.5 | 0.4 | . | . | .
COc1ccc(-c2cc(OC(=O)c3ccc(F)cc3)c3c(C)oc(C)c3c(=O)c2)cc1 | 25.6 | . | 16.3 | 19.9 | . | . | . | .
O=C(N/N=C/c1ccsc1)c1cc2ccccc2o1 | 46.2* | -7.6 | 56.3* | 54.9* | 3.8 | -4.3 | 47.5* | 66.7*
O=c1c(C=NCc2cccnc2)c(C(F)(F)F)[nH]n1-c1nc2ccccc2s1 | 15.8 | 54.3 | 26.3 | 23.7 | 1.3 | . | . | .
Cc1ccc(Cl)cc1N1CCN(C(=O)CSc2nnc3n2C(C)(C)Cc2ccccc2-3)CC1 | 2.3 | . | 4.4 | 16.1 | 5.5 | . | . | .
Cc1ccc(C(C[N+](=O)[O-])c2c(C)[nH]n(-c3ccccc3)c2=O)cc1 (stereo unspecified) | 41.9* | -3.6 | 74.6* | 29.1 | 4.4 | 25.4 | . | 60.9*
Cc1cccc(CS(=O)(=O)c2nnc([C@H](Cc3ccccc3)NC(=O)OC(C)(C)C)o2)c1 | 68.9* | 111.9* | 55.1* | 54.0* | 61.2* | 50.6* | 51.8* | 60.5*
Oc1c(Br)cc(Br)cc1C=NCc1ccc(F)cc1 | 50.6* | 99.0* | 79.2* | 19.2 | -2.8 | 17.5 | . | 85.2*
N#C/C(=C\c1ccc(F)c(F)c1)C(=O)NC1CCCCC1 | 51.8* | -1.8 | 67.8* | 64.7* | 3.5 | 64.8* | 77.8* | 58.8*
CC(=O)c1sc(-c2ccc(Cl)cc2)cc1N | 50.2* | -33.4 | 59.5* | 30.7 | 8.4 | 9.2 | . | 44.8*
CN(N)c1nc(-c2ccccc2)cc(-c2ccccc2)n1 | 44.3* | 0.9 | 56.2* | 49.5* | -5.5 | 39.3* | 43.2* | 54.3*
Cc1cc(C)c(NS(=O)(=O)c2cccc3cccnc23)c(C)c1 | 22.5 | 33.5 | 27.1 | 13.9 | 5.3 | . | . | .
Cc1cc(S(=O)(=O)N2CCCC2)ccc1OCC(=O)NCc1ccccc1 | 12.0 | -4.3 | 19.8 | 15.2 | 1.6 | . | . | .
COc1ccc(C/C(N)=N/OC(=O)Cc2ccccc2)cc1OC | 16.0 | 9.1 | 16.0 | -1.8 | -1.6 | . | . | .
Cc1nc(N2CCC(C)CC2)c2c(C)c(C(=O)Nc3ccc(C(F)(F)F)cc3)sc2n1 | 30.4 | 3.0 | 26.9 | -2.7 | 2.9 | . | . | .
